Sampled rows, rich in hits. Any-hit rate of the full collection: about 3.2%.
AMA1 RON2 block: inhibitors of Plasmodium falciparum AMA1-RON2 interaction. Potency, µM (titrated, usually from 58.2 µM), actives largely listed as inhibitors. AID 720542. 360,000 tested, 0.2% active. AlphaScreen AMA1-biotinylated RON2 peptide binding; also: nearly all actives have a fitted effect of over 45% in size
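AMA1 (3D7) with his tag at 25 nM final met compounds first, then biotinylated RON2 peptide at 25 nM; detection used donor plus acceptor beads, 10 µg/mL apiece, read by AlphaScreen after 30 min at room temperature.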
Tb PYK inh: inhibitors of Trypanosoma brucei pyruvate kinase. Q57TT1. TbPYK enzyme, Kinase-Glo Plus ATP luminescence, 45 min. Potency, µM (series often up to 76.8 µM), hits mostly inhibitors. 410,000 tested, 0.12% active. AID 624173; also: nearly all actives have a fitted effect of over 50% in size
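ADP (130 uM final) triggers the TbPYK reaction after compound addition; incubation is 45 min at room temperature. Kinase-Glo Plus is then added and luminescence imaged. Normalized data are fitted to concentration-effect curves.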
LmPK inh: LmPK (Leishmania mexicana) enzyme inhibition | Q27686 | purified LmPK, Kinase-Glo ATP luminescence, 1 h | Potency, µM (titrated, usually from 57.5 µM), most hits filed as inhibitors | 290,000 tested, 0.37% active | AID 1721
Target sequence (Q27686 whole entry, looked up): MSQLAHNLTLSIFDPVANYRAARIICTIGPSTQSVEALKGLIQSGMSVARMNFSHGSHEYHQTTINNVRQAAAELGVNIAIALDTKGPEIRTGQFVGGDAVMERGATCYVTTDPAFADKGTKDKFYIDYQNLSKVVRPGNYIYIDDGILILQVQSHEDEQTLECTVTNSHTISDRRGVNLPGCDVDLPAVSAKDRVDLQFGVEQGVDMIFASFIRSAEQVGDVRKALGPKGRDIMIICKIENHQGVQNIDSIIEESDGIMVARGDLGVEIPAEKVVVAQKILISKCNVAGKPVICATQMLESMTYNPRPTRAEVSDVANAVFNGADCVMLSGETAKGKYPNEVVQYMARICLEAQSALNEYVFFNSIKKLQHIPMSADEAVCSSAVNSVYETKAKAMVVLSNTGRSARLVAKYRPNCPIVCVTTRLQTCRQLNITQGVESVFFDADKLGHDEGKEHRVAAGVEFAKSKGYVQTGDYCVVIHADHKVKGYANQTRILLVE
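Purified LmPK (0.1 nM) converted ADP (0.1 mM) to ATP with PEP (0.5 mM) in imidazole buffer pH 7.2 with KCl and MgCl2, 1 h at room temperature. ATP was read by Kinase-Glo luminescence; data normalized to uninhibited and no-enzyme controls.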
RE007 growth inh: less growth of the S. pombe RE007 Vpr strain; 360,000 tested, 0.21% active; AID 651644; Potency, µM (titrated, usually from 92.2 µM), most hits filed as inhibitors; S. pombe RE007 Vpr strain, BacTiter-Glo ATP luminescence, 24 h; active = well fitted falling curve with a large enough effect; inconclusive = small, poorly fitted or top-dose-only effect; inactive = no such curve, though single readings can be large or run the other way; also: nearly all actives have a fitted effect of over 50% in size
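Fission yeast RE007 carrying one integrated HIV-1 vpr copy, seeded at OD 0.01 in PMG+AL medium with 23 nL pinned compound. Grown 24 h at 30 degrees; viability read by BacTiter-Glo luminescence after 5 min.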
Sm TGR inh: inhibitors of Schistosoma mansoni thioredoxin glutathione reductase | Q962Y6 | purified TGR, DTNB reduction, TNB absorbance 405 nm | Potency, µM (titrated, usually from 114 µM), usual class: inhibitors | 360,000 tested, 3% active; also: nearly all actives have a fitted effect of over 60% in size
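TGR 20 nM + NADPH 100 uM (dispensed conc.), cpd preinc 15 min RT; start with NADPH (500 uM addition) then DTNB (15 mM addition). Kinetic TNB absorbance, 405 nm filter. Four-parameter Hill fit across titration.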
Large screens that a line does not name were inactive; ! = not active in a repeat. Unless noted, calls follow the shape of the dose curve; as a rule, active = well fitted curve in the direction sought with a large enough effect; inconclusive = small, poorly fitted or top-dose-only effect, or another doubt; inactive = no such curve, though single readings can be large; an effect the other way counts as inactive or inconclusive.

CNC(=O)c1c(NC(=O)c2nc3ccccc3s2)sc2c1CCC2	Sm TGR inh 45µM (no result: AMA1 RON2 block, Tb PYK inh, RE007 growth inh)
O=C(CN1C(=O)/C(=C/c2ccco2)SC1=S)Nc1ccc(C(=O)O)c(O)c1	Sm TGR inh 14µM
O=C(/C=C\Nc1ccc2c(c1)OCO2)c1ccc(Cl)s1	none
Cc1ccc(NC(=O)Cn2cccc2)cc1C	none
Cc1ccc[n+](CC(=O)Nc2ccc([N+](=O)[O-])cc2)c1	Sm TGR inh 35µM
COc1cccc(CN2CCN(Cc3cccc(F)c3)CC2)c1	AMA1 RON2 block 16µM
O=C(COC(=O)C(c1ccccc1)c1ccccc1)NCc1ccco1	Sm TGR inh 40µM
COc1cc(NC(=S)NC(=O)c2ccco2)ccc1NC(=O)C(C)C	Sm TGR inh 25µM
Fc1ccc(Nc2nc(SCc3ccccc3F)nc3ccccc23)cc1	none (no result: AMA1 RON2 block, LmPK inh, RE007 growth inh)
O=C(CCCn1c(=O)c2cccn2c2ccccc21)NCCc1ccc(Cl)cc1	none (no result: AMA1 RON2 block, LmPK inh, RE007 growth inh)
CCOC(=O)c1c(C)[nH]c(C)c1S(=O)(=O)N1CCC(C(=O)Nc2cc(Cl)ccc2OC)CC1	none (no result: AMA1 RON2 block, LmPK inh, RE007 growth inh)
CCOc1ccc(C(C)=O)cc1COc1ccc(C)nc1[N+](=O)[O-]	Sm TGR inh 10µM
Cc1ccc(CNC(=O)c2cccc(-n3cnc4cccnc43)c2)cc1	none (no result: AMA1 RON2 block, LmPK inh, RE007 growth inh)
COc1cc2c(cc1OC)C(c1ccccc1O)N(C1CC(=O)N(c3ccccc3)C1=O)CC2 (stereo not drawn)	Sm TGR inh 10µM
O=C(/C=C\Nc1ccc2c(c1)OCO2)c1ccccn1	LmPK inh 3.5µM
C/C(=N\O)C(=O)C(CN1CCCCC1)CN1CCCCC1	Tb PYK inh inconclusive, Sm TGR inh 1.78µM
CCN(CC(=O)Nc1ccc2c(c1)CCC2)Cc1nc2ccccc2c(=O)[nH]1	Sm TGR inh 50µM
CN1CCN(C(c2ccc(C(F)(F)F)cc2)c2cc(Cl)c3cccnc3c2O)CC1 (stereo not drawn)	Sm TGR inh 0.63µM (no result: AMA1 RON2 block, Tb PYK inh, RE007 growth inh)
Cc1ccc(S(=O)(=O)N2CCc3nc(COc4ccccc4)c4c(c3C2)CO[C@@H](C)C4)cc1	none (no result: AMA1 RON2 block, Tb PYK inh, RE007 growth inh, Sm TGR inh)
COc1ccc(CNc2oc(/C=C/c3cc(OC)c(OC)c(OC)c3)nc2C#N)cc1	none (no result: AMA1 RON2 block, LmPK inh, RE007 growth inh)
COC(=O)CCC(=O)OC1(C)C(=O)C=C2C=C(C3CC3)N(c3ccc(OC)cc3)C=C2C1=O (stereo not drawn)	none (no result: AMA1 RON2 block, Tb PYK inh, RE007 growth inh, Sm TGR inh)
O=C(Cn1ncc(Cl)c(Cl)c1=O)NCC1CCCCC1	Sm TGR inh 35µM
Cc1ccc(CNS(=O)(=O)c2c(C)[nH]c(C)c2C(=O)N2CCCCC2)o1	Sm TGR inh 45µM
O=C(COC(=O)c1cnccn1)c1ccc(Cl)c([N+](=O)[O-])c1	Sm TGR inh 40µM
CCOC(=O)N1CCN(CC(=O)c2ccc3c(c2)CCN3C(C)=O)CC1	Sm TGR inh 20µM
CNc1nc(NCc2ccc(N(C)C)cc2)c2sccc2n1	AMA1 RON2 block 20µM, RE007 growth inh inconclusive (no result: LmPK inh, Sm TGR inh)
Cc1nn(-c2ccccc2)c(C)c1C(=O)OCC(N)=O	none
CCN(Cc1ccccc1)C(=O)c1ccc(CS(=O)c2ccccc2C)o1 (stereo not drawn)	Sm TGR inh 14µM
O=C(O)CC(NC(=O)C12CC3CC(CC(C3)C1)C2)c1ccc(Cl)cc1 (stereo not drawn)	none
CSC1=NSC2=NC(=O)/C(=C/c3coc4ccccc4c3=O)C(=N)N12	RE007 growth inh 40µM
CC(C)C(=O)Nc1sc2c(c1C#N)CCCCC2	none
CC(=O)NC(c1ccccc1)c1cc(Cl)c2cccnc2c1O (stereo not drawn)	none
COc1cc(C2CC(=O)N3CN(c4ccccc4C)CSC3=C2C#N)cc(OC)c1OC (stereo not drawn)	Sm TGR inh inconclusive (no result: AMA1 RON2 block, Tb PYK inh, RE007 growth inh)
COc1cc2c(cc1OC)C(C1C(=O)CCCC1=O)N(C(=O)CCl)CC2 (stereo not drawn)	none
Fc1ccc(/C=N/Nc2nccnc2Cl)cc1	Tb PYK inh inconclusive, LmPK inh inconclusive
COc1cc(-c2nnc(SCCOc3ccc(Cl)cc3)o2)cc(OC)c1OC	none (no result: AMA1 RON2 block, LmPK inh, RE007 growth inh)
Cc1cccc(Cn2c(=O)n(-c3ccc(Cl)c(Cl)c3)c(=O)c3c(C)c(C)sc32)c1	none (no result: AMA1 RON2 block, LmPK inh, RE007 growth inh)
Cc1ccccc1-c1nc(CS(=O)CC(=O)N2CCC3(CC2)OCCO3)c(C)o1 (stereo not drawn)	Sm TGR inh 8.91µM
COc1ccc(C(=O)OCC(=O)N2CCc3ccccc3C2)cc1OC	none (no result: LmPK inh, Sm TGR inh)
CC(C)(C)c1cc(-c2n[nH]c(=S)n2-c2ccc(Cl)cc2)n[nH]1	Tb PYK inh inconclusive, LmPK inh 13µM
O=C(N/N=C/c1c(O)n(Cc2ccc(F)cc2)c(=O)[nH]c1=O)c1ccccc1O	Sm TGR inh 35.5µM
COc1cccc(C2C(C(=O)Nc3ccc(C)cc3C)=C(C)Nc3c(C(=O)Nc4cccc(C)c4)cnn32)c1OC (stereo not drawn)	none (no result: AMA1 RON2 block, LmPK inh, RE007 growth inh)
Cc1c([N+](=O)[O-])c2ccc(O)cc2n1-c1ccccc1	none
OC(COC(c1ccc(Cl)cc1)c1ccc(Cl)cc1)CN1CCN(c2ccccn2)CC1 (stereo not drawn)	AMA1 RON2 block 28µM
CC1=C(C(=O)Nc2ccccc2)C(c2ccc[nH]2)n2ncnc2N1 (stereo not drawn)	Sm TGR inh 28µM (no result: AMA1 RON2 block, LmPK inh, RE007 growth inh)
O=C1Nc2ccccc2SC1c1ccccc1 (stereo not drawn)	none
CC1(C)CC(=O)C(C(c2ccc(Br)cc2)C2C(=O)CC(C)(C)CC2=O)C(=O)C1	Sm TGR inh 18µM
Cc1cccc(CCNc2ncnc3onc(-c4ccc(Cl)cc4)c23)c1	none (no result: AMA1 RON2 block, LmPK inh, RE007 growth inh)
COC(=O)c1cccc(-n2c(CCC(=O)O)ccc2-c2ccc(OC)cc2)c1	Sm TGR inh 13µM (no result: AMA1 RON2 block, LmPK inh, RE007 growth inh)

Source: PubChem BioAssay
